# This is a sample that favours compounds with a hit; in the whole collection about 4% have one here.
# CF NFkB inh = inhibitors of PAF-induced NF-kB signaling, primary screen, cell-based, GFP fluorescence, uHTS; inhibition, % at 5 µM; KKLEB NF-kB-GFP reporter, GFP fluorescence overnight; AID 588850, 2011; hit rate 0.86% among 360,000;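 active = at least 50% inhibition at 5 µM, scaled per plate between neutral and stimulator controls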;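 also: PAF is a Pseudomonas aeruginosa culture filtrate used as stimulus; plate controls were PAF-stimulated DMSO wells for no effect and unstimulated DMSO wells for full effect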
# HIF-2a inh = HIF-2a reporter inhibitors, primary screen, luminescence, 786-0 RCC cells; 786-0 RCC cells HIF-2a reporter, luciferase luminescence, overnight; hit rate 0.72% among 360,000; inhibition, % at 18.8 µM; AID 624352, 2012;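 active = inhibition of the luminescence signal of 40% or more relative to plate controls, in a single-dose primary screen at 18.75 µM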
# KKLEB tox = cytotoxicity in KKLEB CF airway cells, primary screen, cytotoxicity control for CF NF-kB inhibitor project, cell-based, uHTS, fluorescence assay plates; KKLEB CF airway cells viability, ATPlite luminescence, overnight; hits give low values; cells stimulated with P. aeruginosa culture filtrate; activity change (cytotoxicity), % at 5 µM; hit rate 0.36% among 360,000;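 active = corrected activity change at or below -50% at 5 µM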
# TWEAK Fn14 block = inhibitors of TWEAK-Fn14 signaling, primary screen, luciferase reporter cells, uHTS; TWEAK-stimulated Fn14 reporter cells, luciferase luminescence, 8 h; inhibition, % at 10 µM; hit rate 2% among 360,000; AID 1159606, 2016; in the data active = inhibition above about 50%
# TROY signal inh = inhibitors of TROY-driven NF-kB signaling, primary screen, Q293 LMP1-TROYcd cells, NF-kB luciferase, uHTS; Q293 LMP1-TROYcd NF-kB luciferase reporter, 4 h; AID 1347056, 2019; inhibition, % at 10 µM; hit rate 0.98% among 360,000;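 active = compounds whose plate-normalised and pattern-corrected inhibition of the luciferase reporter signal at the single screening dose is 50% or more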
# Peg3 prom inh = Peg3 promoter-driven luciferase inhibitors, primary screen, cell-based, HeLa, luciferase luminescence; HeLa PEG-Prom luciferase reporter, overnight; inhibition, % at 20 µM; hit rate 1.7% among 360,000; AID 588405, 2011;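 active = inhibition of at least 50% at 20 µM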
# Numbers without * were called inactive; . = no result given.
SMILES,CF NFkB inh,HIF-2a inh,KKLEB tox,TWEAK Fn14 block,TROY signal inh,Peg3 prom inh
Cc1ccc(NC(=O)C(c2ccccc2)N2CCN(CC(=O)N3CCOCC3)CC2)cc1Cl (stereo not drawn),6,-67,-1,-4,-16,-16
COc1ccc(C2c3ccc4ccccc4c3Oc3ncn(CCO)c(=N)c32)cc1 (stereo not drawn),9,8,-16,-18,-11,103*
O=[N+]([O-])c1cc2no[n+]([O-])c2cc1N1CCCCC1,-77,9,2,16,-2,99*
CC(C)c1cccc(-c2ccc3c(c2)S(=O)(=O)c2cccc(C(=O)NCc4ccccc4Cl)c2C3=O)c1,41,0,-38,-81,1,51*
CN(C)c1ccc(/C=N/Nc2nc3ccccc3o2)cc1,1,-71,-13,81*,53*,-75
CC(=O)Nc1cccc(Oc2nc(NC(C)C)nc3cc(-c4ccccc4)sc23)c1,8,-257,-6,27,-8,-119
COCCCOc1cc(NCc2ccccc2)c2ncn(C(C)C)c2c1,-14,18,2,-23,-8,26
COc1ccc(-c2sc(NC(=O)c3ccc(C)cc3)nc2-c2ccc([N+](=O)[O-])cc2)cc1,-4,14,-20,8,-11,16
C#CCOCCOCCOCCNc1nc(N2CCN(C(=O)CCCCCCCCCCNC(=O)[C@@H](CCC(=O)O)n3cc(CCCCCN)nn3)CC2)nc(N2CCN(C(=O)CCCCCCCCCCNC(=O)[C@H]([C@@H](C)CC)n3cc(CCCCCN)nn3)CC2)n1,0,-17,19,-62,-9,-40
C=Cc1ccc(Cn2c(=O)n(C)c(=O)c3sccc32)cc1,-14,-6,-6,-8,-31,-6
Cc1ccc(/C=C2/SC(=S)N(CCC(=O)N3CCOCC3)C2=O)cc1,8,-5,1,-14,-22,-28
NCCOc1ccc(C23CC4CC(CC(C4)C2)C3)cc1,40,-87,-29,8,22,101*
Cc1ccc(NC(=O)c2cc(S(=O)(=O)NCCC3=CCCCC3)ccc2F)cc1,-14,7,8,57*,35,30
O=C(/C=C\c1ccco1)Nc1nc(-c2ccccc2)cs1,12,-163,-6,2,-56,-99
Cc1cc(C)n(C(C)CC(=O)Nc2ccc3c(c2)OCCO3)n1 (stereo not drawn),6,22,-9,61*,43,29
O=C(NCc1ccc2c(c1)OCO2)c1nc(S(=O)(=O)Cc2ccccc2)ncc1Cl,84*,19,-22,73*,60*,106*
C[C@]12CCC(O)CC1=CCC1C2CC[C@]2(C)/C(=N\NC(N)=S)CCC12 (stereo partly drawn),40,13,2,94*,15,1
Cc1ccc(C)c(N2CCN(C(=O)CCc3nc(-c4cccc(Cl)c4)no3)CC2)c1,0,-256,4,17,-62,-318
COc1ccc2[nH]c3c(c2c1)CCN1C(=O)C(CC(=O)NCc2cccc(C(F)(F)F)c2)C[C@H](C(=O)N(C(C)C)C(C)C)[C@@]31C (stereo partly drawn),18,-4,-6,20,18,12
O=C(C=Cc1ccccc1)c1c[nH]c2ccccc2c1=O,40,-18,-18,78*,3,97*
NCC12CC3CC(C1)CC(c1ccc(Br)cc1)(C3)C2,8,-16,-10,-55,-65,104*
O=S(=O)(Nc1ccc(F)cc1Cl)c1ccc(-c2cnc(C3CC3)o2)cc1,40,20,-14,22,52*,8
C/C(=N\NC(=O)c1ccncc1)c1cccc(NC(=O)c2ccc(Cl)s2)c1,-22,-166,3,-9,-16,-123
COc1ccc(-n2c(-c3ccc(Cl)cc3)c[n+]3c2CCc2ccccc2-3)cc1,-9,34,-12,25,42,16
O=c1cc(N2CCCCC2)[nH]c(=O)n1C1CCCCC1,-19,-84,13,-5,-25,-68
COC(=O)CSc1ncnc2scc(-c3ccccc3)c12,35,17,-24,8,10,14
CC(=O)NCCNC(=O)c1cccc(NS(=O)(=O)c2ccc3c(c2)OCCO3)c1,-12,2,11,5,-22,5
